{
  "source": "PubChem BioAssay (NCATS)",
  "note": "Records with an inconclusive call do not appear. Unmarked numbers belong to inactive results. Calls of active or inactive are those of the source. Calls follow the shape of the dose curve; as a rule, active = well fitted inhibition curve with a large enough effect; inconclusive = small, poorly fitted or top-dose-only effect; inactive = no such curve, though single readings can be large or run the other way.",
  "data": [
    {"assay": "BET inhibitor-based combinations targeting novel dependencies in MECOM-rearranged (r) AML: OCI-AML3 cell line (AID 2202232); also: nearly all actives have a fitted effect of over 35% in size; also: potency is read from the fitted curve at half-maximal effect", "conditions": "CellTiter-Glo luminescence, 48 h; Potency: OCI-AML3 viability; series mostly up to 46 µM; viability (% of control): at the top concentration", "excerpt": "Ecotropic viral insertion site 1 (EVI1) is located on chromosome 3q26.2 as part of the MECOM (MDS and EVI1 complex) locus. Under normal hematopoiesis, EVI1 is a regulator of hematopoietic stem cell maintenance and self-renewal and EVI1 levels decrease as the cells differentiate. In approximately 5-10% of de novo acute myeloid leukemia (AML) EVI1 is aberrantly expressed, including Chromosomal inv(3)(q21;q26.2) or t(3;3)(q21;q26.2) alterations (MECOM-r) that account for about 50% of AML with EVI1 overexpression 31. AMLs with high levels of EVI1 have a poor prognosis and an overall survival time averaging between 10-14 months. EVI1 overexpression confers resistance in leukemia cells, highlighting the need to develop new targeted therapies for EVI1 overexpressing AMLs.\nHere, we performed an unbiased chemical drug screening by evaluating the single agent activity of a collection of 2,480 oncology-focused, approved and investigational drugs (NCATS Mechanism Interrogation Plates, MIPE v5.0) against a panel of seven AML cell lines. These included four MECOM-r cell-lines (AML-191, AML-194, UCSD-AML1 and HNT-34) and three non-MECOM-r AMLs (MV4-11, OCI-AML3 and SET-2). Exploiting the mechanistic redundancy built in the library, we identified target-level sensitivities in MECOM-r AML cells and relative activity as compared to other AML subtypes.\nA collection of 2480 mechanistically annotated dugs (MIPE v5.0) was used to screen four 3q26.2 rearranged AML cell lines and three non-3q26.2 rearranged AML cell lines. This library purposely exploits redundancy by including multiple inhibitors of key onco-targets, while simultaneously encompassing mechanistic diversity, targeting more than 800 distinct mechanisms of action. Briefly, cells were seeded in 5 uL of growth media using a Multidrop Combi dispenser into 1536 well white polystyrene tissue culture treated plates (Corning) at a density of 500cells/well. For each cell-line, for each of the 2480 drugs in MIPE v5.0 library, an 11-point dose curve was generated via a 1536 pin-tool. Plates were incubated for 48 hr at standard incubator conditions, covered by a stainless steel gasketed lid to prevent evaporation. Cell viability was determined by luminescence based, Cell Titer Glo assay (Promega). In detail, 3 uL of Cell Titer Glo were added to each well and plates were incubated at room temperature for 15 min with a stainless-steel lid in place. Luminescence readings were taken using a Viewlux (PerkinElmer) with a 2 s exposure time per plate. Compound dose-response curves were normalized to DMSO and empty well controls on each plate. Quantitative drug activity data from dose-response curves was determined utilizing area Under the Curve (AUC) and Z-transformed AUC (Z-AUC, a mean-centering transformation applied to each individual cell-line screened).", "values": [
      {"compound": "Cc1c(N)nc([C@H](CC(N)=O)NC[C@@H](N)C(N)=O)nc1C(=O)N[C@H](C(=O)N[C@@H](C)[C@H](O)[C@@H](C)C(=O)N[C@@H](C(=O)NCCc1nc(-c2nc(C(=O)NCCC[S+](C)C)cs2)cs1)[C@@H](C)O)C(O[C@H]1O[C@H](CO)[C@H](O)[C@@H](O)[C@H]1O[C@H]1O[C@H](CO)[C@@H](O)[C@H](OC(N)=O)[C@@H]1O)c1cnc[nH]1", "note": "(stereo not given in full)", "viability (% of control)": "97.2% [at 15.6 µM]"},
      {"compound": "C[C@@H]1C[C@@H]([C@H](O)CC2CC(=O)NC(=O)C2)C(=O)[C@@H](C)C1", "Potency": "1.66 µM (active)"},
      {"compound": "COCC1(CO)C(=O)C2CCN1CC2", "note": "(stereo not given)", "Potency": "4.68 µM (active)"},
      {"compound": "CC(O)(CS(=O)(=O)c1ccc(F)cc1)C(=O)Nc1ccc(C#N)c(C(F)(F)F)c1", "note": "(stereo not given)", "Potency": "0.0042 µM (active)"},
      {"compound": "C[C@@H]1O[C@@H](O[C@H]2C[C@@H](O)[C@]3(CO)[C@H]4[C@H](O)C[C@]5(C)[C@@H](C6=CC(=O)OC6)CC[C@]5(O)[C@@H]4CC[C@]3(O)C2)[C@H](O)[C@H](O)[C@H]1O", "Potency": "0.0661 µM (active)"},
      {"compound": "COC(=O)[C@@]12OC[C@]34[C@H]([C@@H](O)[C@@H]1O)[C@@]1(C)CC(=O)C(O)=C(C)[C@@H]1C[C@H]3OC(=O)[C@H](OC(=O)/C=C(\\C)C(C)C)[C@@H]24", "Potency": "0.0074 µM (active)"},
      {"compound": "C[C@H]1CCC/C=C/C2C[C@H](O)C[C@H]2[C@H](O)/C=C/C(=O)O1", "note": "(stereo not given in full)", "Potency": "0.417 µM (active)"},
      {"compound": "O=C(Nc1ccncc1)C(=O)c1cn(Cc2ccc(Cl)cc2)c2ccccc12", "Potency": "0.417 µM (active)"},
      {"compound": "CN(C)CCN(C)CCc1ccc(Cl)c(Cl)c1", "viability (% of control)": "102%"},
      {"compound": "C[C@@]12OC(=O)[C@]1([C@@H](O)[C@@H]1C=CCCC1)NC(=O)[C@@H]2CCCl", "Potency": "0.0209 µM (active)"},
      {"compound": "CCNC(=O)C[C@@H]1N=C(c2ccc(Cl)cc2)c2cc(OC)ccc2-n2c(C)nnc21", "Potency": "0.742 µM (active)"},
      {"compound": "C=C(C)[C@@H]1CCC(C)=C[C@H]1c1c(O)cc(CCCCC)cc1O", "Potency": "20.9 µM (active)"},
      {"compound": "O=P1(N(CCCl)CCCl)NCCCO1", "note": "(stereo not given)", "viability (% of control)": "113%"},
      {"compound": "COc1ccc(C(=O)c2c(C)n(CCN3CCOCC3)c3ccccc23)cc1", "Potency": "3.72 µM (active)"},
      {"compound": "O=C(N[C@@H](COc1ccc2[nH]c(=O)[nH]c2c1)c1ccccc1)c1cccn(Cc2ccc(F)c(F)c2)c1=O", "Potency": "10.5 µM (active)"},
      {"compound": "COc1cc([C@@H]2c3cc4c(cc3[C@@H](O)C3COC(=O)C32)OCO4)cc(OC)c1O", "note": "(stereo not given in full)", "Potency": "0.296 µM (active)"},
      {"compound": "Clc1ccccc1C(c1ccccc1)(c1ccccc1)n1cccn1", "viability (% of control)": "96.5%"},
      {"compound": "COc1ccc2c(c[n+](C)c3c4cc5c(cc4ccc23)OCO5)c1OC", "Potency": "5.9 µM (active)"},
      {"compound": "COc1cc(C)[nH]c(=O)c1CNC(=O)c1c(C)n([C@H](C)C2CCN(CC(F)(F)F)CC2)c2ccccc12", "Potency": "14.8 µM (active)"},
      {"compound": "COC[C@@H](NC(C)=O)C(=O)NCc1ccccc1", "viability (% of control)": "121%"},
      {"compound": "COC(=O)[C@]12CCC(C)(C)C[C@H]1[C@H]1C(=O)C=C3[C@@]4(C)C=C(C#N)C(=O)C(C)(C)[C@@H]4CC[C@@]3(C)[C@]1(C)CC2", "Potency": "2.63 µM (active)"},
      {"compound": "O=C(O)CNC(=O)c1c(O)c2ccccc2n(Cc2ccccc2)c1=O", "viability (% of control)": "112%"},
      {"compound": "C/C(=C\\c1csc(C)n1)[C@@H]1C[C@@H]2O[C@@H]2CCC[C@H](C)[C@H](O)[C@@H](C)C(=O)C(C)(C)[C@@H](O)CC(=O)O1", "Potency": "0.0209 µM (active)"},
      {"compound": "O=C(CBr)N1CC([N+](=O)[O-])([N+](=O)[O-])C1", "Potency": "34 µM (active)"},
      {"compound": "CN(C)[C@@H]1C(=O)C(C(N)=O)=C(O)[C@@]2(O)C(=O)C3=C(O)c4c(O)cccc4[C@@](C)(O)[C@H]3C[C@@H]12", "viability (% of control)": "64.8%"},
      {"compound": "N=c1c2c(-c3ccccc3)c(-c3ccccc3)n(Cc3ccccc3)c2ncn1C1CCC(O)CC1", "note": "(stereo not given)", "Potency": "8.33 µM (active)"},
      {"compound": "O=C(N[C@H]1CN2CCC1CC2)c1ccc(Cl)cc1", "viability (% of control)": "124%"},
      {"compound": "O=C1CC[C@@]2(O)[C@H]3Cc4ccc(O)c5c4[C@@]2(CCN3CC2CC2)[C@H]1O5", "viability (% of control)": "122%"},
      {"compound": "Cn1cc(C2=C(c3cn(C4CCN(Cc5ccccn5)CC4)c4ccccc34)C(=O)NC2=O)c2ccccc21", "viability (% of control)": "144%"},
      {"compound": "CCCN1CCO[C@@H]2c3cc(O)ccc3OC[C@H]21", "viability (% of control)": "82.9%"},
      {"compound": "C[C@]12Cc3cn[nH]c3C[C@@H]1CC[C@@H]1[C@@H]2CC[C@@]2(C)[C@H]1CC[C@]2(C)O", "viability (% of control)": "57.1%"},
      {"compound": "CC(C)C[C@H](CN)CC(=O)O", "viability (% of control)": "102%"},
      {"compound": "COC1(CS(=O)c2ccccc2)CCN(CCc2c[nH]c3ccc(F)cc23)CC1", "note": "(stereo not given)", "Potency": "14.8 µM (active)"},
      {"compound": "O=c1[nH]c2ccccc2n1CCCN1CCC(n2c(=O)[nH]c3cc(Cl)ccc32)CC1", "viability (% of control)": "103%"},
      {"compound": "NN=C(N)N", "viability (% of control)": "104%"},
      {"compound": "CC(=O)N1N=C(c2ccc(N)cc2)c2cc3c(cc2C[C@H]1C)OCO3", "viability (% of control)": "78.4%"},
      {"compound": "C[C@]12CC[C@H]3[C@@H](CCC4=CC(=O)CC[C@@]43C)[C@H]1CC[C@H]2OC(=O)CCC1CCCC1", "viability (% of control)": "88.9%"},
      {"compound": "CC[C@@H](C(N)=O)N1CCCC1=O", "viability (% of control)": "107%"},
      {"compound": "CC[C@@]1(O)C(=O)OCc2c1cc1n(c2=O)Cc2cc3ccccc3nc2-1", "Potency": "0.0132 µM (active)"},
      {"compound": "CC1=C(O)C(=O)C=C2C1=CC=C1[C@@]2(C)CC[C@@]2(C)[C@@H]3C[C@](C)(C(=O)O)CC[C@]3(C)CC[C@]12C", "Potency": "0.742 µM (active)"}
    ]}
  ]
}
